Results on nine compounds are retold here after PubChem BioAssay (NCATS).

For part of these data: Potency and affinity values are given separately. Activity calls are given as the source filed them. How the calls were made is not given here.

Assay in the first assay: not given
To be noted: Ebola virus entry assay, blue channel (ratio component).
On to `N#CC1(c2ccc(F)cc2)CCC(=O)CC1`, for which the result was inactive.
As to `CC(=O)[C@H]1CC[C@H]2[C@@H]3C[C@H](C)C4=CC(=O)CC[C@]4(C)[C@H]3[C@@H](O)C[C@]12C`, the result was inactive.
For `COc1cnc(NS(=O)(=O)c2ccc(N)cc2)nc1`, the outcome was inactive.

A short description of the next assay: Immunotoxin (HA22) sensitization/mitigation study. Vehicle arm (PBS) (AID 1159510). Further: potency means the concentration at half of the fitted maximal effect. To be noted: cancer cells viability with PBS vehicle (HA22 study); series mostly up to 46.1 µM; viability (% of control): at the top concentration.
Regarding `CNC(=O)c1ccccc1Sc1ccc2c(/C=C/c3ccccn3)n[nH]c2c1`, the Potency was 6.62 µM (active).
On the same count and under the same terms, to `COc1cc2c(Nc3ccc(Br)cc3F)ncnc2cc1OCC1CCN(C)CC1` belongs 20.9 µM (active).
Turning to `CCCc1nn(C)c2c(=O)[nH]c(-c3cc(S(=O)(=O)N4CCN(C)CC4)ccc3OCC)nc12`, the “viability (% of control)” value was 99.9% (inactive).

A further assay is described as follows: High-throughput drug toxicity screening in the BPDCN cell line Gen2.2 (AID 1224824).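 Further: cells exposed to compounds for 48 h before reading.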 To be noted: Gen2.2 BPDCN cells; at 45.8 µM (top of the series) unless noted. The method in brief:
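Gen2.2 cells (500/well) in phenol red-free RPMI with 10% FBS were exposed to compounds for 48 h at 37 °C, 5% CO2. Viability was read by CellTiter-Glo luminescence and normalized to DMSO (100%) and 9.2 uM bortezomib (0%).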
With `CN1C(=O)CCS(=O)(=O)C1c1ccc(Cl)cc1` (centres undefined), the cell viability, % of control (lower = more cytotoxic) was found to be 143%.
Regarding `CC(C)c1cccc(C(C)C)c1O`, the cell viability, % of control (lower = more cytotoxic) came to 123%.
`CN1C(=O)COc2c(C(=O)NC3CN4CCC3CC4)cc(Cl)cc21` (centres undefined): the cell viability, % of control (lower = more cytotoxic) is 212%.
